Assay [1] deals with Plasmodium falciparum Sir2 (PF13_0152, Sir2A). Description: pfSir2 binders on small-molecule microarrays, primary screen, biochemical, small-molecule microarray, 635 nm fluorescence (AID 1098).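 Note: score merges spot fluorescence intensity with its signal-to-noise ratio.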 As to conditions: small-molecule microarray binding, fluorescence 635 nm; higher = more signal.
Assay [2] can be described thus: small-molecule microarray binders of probe aDKK1, primary screen, biochemical, biotinylated probe, 635/667 nm fluorescence (AID 1099).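 Note: score merges 667nm spot fluorescence with signal to noise across triplicate slides; reference of the scale not given here.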 As to conditions: higher = more signal.
Assay [3] is described as follows: small-molecule microarray binders of probe aCHRDL2, primary screen, biochemical, biotinylated probe, 635/667 nm fluorescence (AID 1100). As to conditions: higher = more signal.
The nature of assay [4]: splicing luciferase reporter signal modulators, primary screen, spliceosome inhibition project, cell-based, HEK293, splice +/- reporter (AID 1101).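 Note: HEK293 cells carrying a splicing-competent luciferase reporter gene; test concentration not given here.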 The conditions noted are these: luminescence, 24 h, higher = more signal, called active from +8 up or from −8 down.
For assay [5], the target named is Fibroblast growth factor 10 (Homo sapiens) (UniProt O15520). In words: FGF10 binders on small-molecule microarrays, primary screen, biochemical, small-molecule microarray, 635 nm fluorescence (AID 1102). As to conditions: FGF10 binding, fluorescence 635 nm, higher = more signal.
Sequence of Fibroblast growth factor 10 (Homo sapiens) (O15520 whole entry, looked up): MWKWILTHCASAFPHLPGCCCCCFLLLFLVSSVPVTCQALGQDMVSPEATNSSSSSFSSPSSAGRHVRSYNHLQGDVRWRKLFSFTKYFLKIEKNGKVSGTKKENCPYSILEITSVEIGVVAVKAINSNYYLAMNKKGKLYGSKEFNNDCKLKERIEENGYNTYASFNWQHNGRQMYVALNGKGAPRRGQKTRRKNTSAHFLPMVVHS
Assay [6] concerns glycogen synthase kinase-3 (GSK3A per assay name; protocol says GSK3B). In words: GSK3 binders on small-molecule microarrays, primary screen, biochemical, small-molecule microarray, 635 nm fluorescence, GSK3A (AID 1103). Note: the record names both GSK3A and GSK3B. As to conditions: small-molecule microarray binding, fluorescence 635 nm; higher = more signal.
For assay [7], the target named is Epidermal growth factor receptor (Homo sapiens) (UniProt P00533). Description: EGFR binders on small-molecule microarrays, primary screen, biochemical, small-molecule microarray, 635 nm fluorescence (AID 1104).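 Note: score merges 667 nm emission intensity with spot signal to noise over triplicate slides.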 As to conditions: EGFR binding, higher = more signal.
Sequence of Epidermal growth factor receptor (Homo sapiens) (P00533 whole entry, looked up): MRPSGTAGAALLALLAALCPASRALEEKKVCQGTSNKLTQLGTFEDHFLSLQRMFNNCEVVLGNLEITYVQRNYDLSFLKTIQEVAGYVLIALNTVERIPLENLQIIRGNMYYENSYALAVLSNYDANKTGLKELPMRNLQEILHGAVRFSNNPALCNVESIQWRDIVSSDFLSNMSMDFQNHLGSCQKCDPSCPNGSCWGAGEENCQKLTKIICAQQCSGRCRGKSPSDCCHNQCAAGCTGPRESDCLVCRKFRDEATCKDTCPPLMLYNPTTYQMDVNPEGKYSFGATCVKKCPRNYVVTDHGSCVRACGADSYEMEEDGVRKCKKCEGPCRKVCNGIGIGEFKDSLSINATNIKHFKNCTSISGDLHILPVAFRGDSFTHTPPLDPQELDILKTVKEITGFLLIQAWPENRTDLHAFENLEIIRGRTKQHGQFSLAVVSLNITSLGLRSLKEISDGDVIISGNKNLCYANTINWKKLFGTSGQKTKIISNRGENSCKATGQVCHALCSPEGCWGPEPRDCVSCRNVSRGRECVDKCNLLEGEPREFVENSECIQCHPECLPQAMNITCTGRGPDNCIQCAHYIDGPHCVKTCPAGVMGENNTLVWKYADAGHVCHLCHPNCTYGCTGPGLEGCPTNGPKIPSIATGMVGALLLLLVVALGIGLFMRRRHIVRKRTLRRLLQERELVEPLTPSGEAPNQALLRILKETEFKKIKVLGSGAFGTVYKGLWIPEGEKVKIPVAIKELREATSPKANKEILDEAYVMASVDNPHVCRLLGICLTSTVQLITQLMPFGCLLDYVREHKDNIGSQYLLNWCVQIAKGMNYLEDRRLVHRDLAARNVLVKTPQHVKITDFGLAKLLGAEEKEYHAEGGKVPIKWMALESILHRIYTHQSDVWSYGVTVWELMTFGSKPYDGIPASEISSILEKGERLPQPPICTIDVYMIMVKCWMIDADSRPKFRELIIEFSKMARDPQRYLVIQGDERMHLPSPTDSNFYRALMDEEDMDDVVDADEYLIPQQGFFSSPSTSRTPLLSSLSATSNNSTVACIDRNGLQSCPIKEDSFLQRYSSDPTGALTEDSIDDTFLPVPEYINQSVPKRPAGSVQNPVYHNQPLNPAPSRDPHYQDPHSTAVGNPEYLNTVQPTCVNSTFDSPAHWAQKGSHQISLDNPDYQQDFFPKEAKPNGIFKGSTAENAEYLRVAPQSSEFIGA
Assay [8] deals with Follistatin-related protein 3 (Homo sapiens) (UniProt O95633). Description: FSTL3 binders on small-molecule microarrays, primary screen, biochemical, small-molecule microarray, 635 nm fluorescence (AID 1105).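 Note: score merges emission near 667 nm and signal to noise per printed spot across three slides.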 The conditions noted are these: FSTL3 binding, higher = more signal.
Sequence of Follistatin-related protein 3 (Homo sapiens) (O95633 whole entry, looked up): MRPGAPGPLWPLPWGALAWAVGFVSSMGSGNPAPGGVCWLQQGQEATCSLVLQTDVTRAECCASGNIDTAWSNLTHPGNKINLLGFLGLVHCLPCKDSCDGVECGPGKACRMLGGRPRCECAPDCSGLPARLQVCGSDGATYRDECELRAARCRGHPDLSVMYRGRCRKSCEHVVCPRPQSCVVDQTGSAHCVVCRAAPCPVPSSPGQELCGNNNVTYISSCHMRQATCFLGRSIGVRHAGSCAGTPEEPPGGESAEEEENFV
Assay [9] concerns the target Dickkopf-related protein 1 (Homo sapiens) (UniProt O94907). In words: DKK1 binders on small-molecule microarrays, primary screen, biochemical, small-molecule microarray, 635 nm fluorescence scan (AID 1106).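 Note: score merges emission near 667 nm with signal to noise over three replicate slides.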 The conditions noted are these: DKK1 binding, higher = more signal.
Assay [10] relates to Inhibin beta A chain (activin A). Description: INHBA (activin A) binders on microarrays, primary screen, biochemical, small-molecule microarray, 635 nm fluorescence scan (AID 1107).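 Note: mouse activin A protein probed at 4.33 µg/mL on printed slides; score merges bound-protein fluorescence near 667 nm with spot signal-to-noise.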 The conditions noted are these: small-molecule microarray binding, higher = more signal.

The source made the active and inactive calls.

Sequence of Dickkopf-related protein 1 (Homo sapiens) (O94907 whole entry, looked up): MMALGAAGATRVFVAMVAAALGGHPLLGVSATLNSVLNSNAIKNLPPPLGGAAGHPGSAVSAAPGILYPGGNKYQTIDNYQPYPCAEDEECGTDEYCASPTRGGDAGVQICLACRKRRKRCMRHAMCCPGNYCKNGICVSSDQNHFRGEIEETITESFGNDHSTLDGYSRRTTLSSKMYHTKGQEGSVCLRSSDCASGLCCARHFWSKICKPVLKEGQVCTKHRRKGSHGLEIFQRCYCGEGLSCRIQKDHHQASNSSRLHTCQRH

For the molecule `COC(=O)[C@@]1(Cc2ccc(F)cc2)[C@H]2c3cc(C(=O)N4CCCC4)n(CCc4ccccn4)c3C[C@H]2CN1C(=O)c1ccccc1`, the composite z-score in assay [1] is 0.785; in assay [2], 0.507; in assay [3] it was 1.02; in [5], 0.577; in [6] it was -0.73; in assay [7], -0.559. Also, the composite z-score in assay [8] is -0.575; in [9], -0.554; in assay [10] it was 0.987. The z-score in [4] is -1.31 (inactive).
Take `COc1cc(OC)c(C(O)C2C=CC3C(=O)N(c4ccccc4)C(=O)C3N2Nc2ccc(C(C)C)cc2)cc1Br` (stereo not given): the composite z-score in assay [1] came out at 0.891; in assay [2], 0.671; in [3] it was 0.605; in [5] it was 0.909; in assay [6], 1.3; in assay [7] it was 0.21. For the same molecule, the figures for the composite z-score in assay [8], in assay [9] and in assay [10] were 0.839, 0.245 and 0.735, respectively. In addition, the z-score in [4] was -0.603 (inactive).
`C=CCNC(=O)[C@@H]1[C@H]2C(=O)O[C@H](c3ccccc3)[C@H](c3ccccc3)N2[C@H](c2ccc(OCCO)cc2)[C@@]12C(=O)Nc1ccc(C#CC3(O)CCCCCC3)cc12`: the composite z-score in assay [1] amounted to 1.42; in assay [2], 0.535; in [3], 0.65; in [5], 0.986; in assay [6], 1.22; in assay [7] it was 0.378. Moreover, the values for the composite z-score in assay [8], in assay [9] and in [10] were 0.826, 0.371 and -0.0995, respectively. For the same molecule, in [4], the z-score is -1.43 (inactive).
As to `NC(=O)N1C(=O)C2C(C1=O)C1C=C(CCCO)C2C(c2ccc(CN3CCCC3)cc2)N1Cc1cc2c(cc1Br)OCO2` (stereo not given), the composite z-score is -0.0167 in [1]; -0.204 in assay [2]; 0.228 in assay [3]; 0.325 in assay [5]; 0.177 in assay [6]; -0.287 in assay [7]. For the same molecule, the composite z-score was -0.0816 in assay [8], 0.388 in assay [9] and 0.45 in [10]. Further, the z-score in assay [4] is 0.343 (inactive).
For the molecule `O=C(NCC(O)CO)[C@@]1(CCS(=O)(=O)c2ccccc2)N=C(c2ccc(OCCCO)cc2)O[C@H]1c1ccccc1` (stereo not given in full), the composite z-score in [1] is 1.11; in [2], 1.27; in [3] it was 0.985; in assay [5], 0.303; in [6], 0.235; in assay [7] it was -0.928. Further, the composite z-score in [8] is -0.555; in assay [9], -1.1; in [10], 0.801. The z-score in assay [4] was -0.809 (inactive).
Turning to `COC(=O)[C@@]1(Cc2ccc(OC)cc2)[C@H]2c3cc(C(=O)N(C)C)[nH]c3C[C@H]2CN1C(=O)c1ccccc1`, the composite z-score in [1] is 1.03; in [2], 0.416; in [3], 0.564; in assay [5], 1.12; in assay [6], -0.54; in assay [7] it was -0.144. In addition, the composite z-score was -0.273 in assay [8], -0.465 in assay [9] and 0.0999 in assay [10]. For the same molecule, the z-score in [4] is 0.569 (inactive).
For the molecule `COc1ccc([Si](C)(C)[C@@H]2[C@@H](CC(=O)N(CCO)Cc3ccccc3)O[C@]3(C(=O)N(Cc4ccc(N5C(=O)c6cccc7cccc5c67)cc4)c4ccccc43)[C@H]2C)cc1`, the composite z-score is 1.17 in assay [1]; -0.0669 in assay [2]; 0.0161 in [3]; 0.404 in [5]; 0.01 in assay [6]; 0.317 in assay [7]. In addition, the composite z-score in [8] is 0.12; in [9] it was 0.283; in assay [10], 0.516. Besides, the z-score in [4] was -1.33 (inactive).
Consider `NC(=O)NCC#Cc1ccc2c(c1)[C@]1(C(=O)N2)[C@H](c2ccc(OCCO)cc2)N2[C@H](c3ccccc3)[C@H](c3ccccc3)OC(=O)[C@H]2[C@@H]1C(=O)O`, for which the composite z-score in [1] is 1.05; in assay [2] it was 0.151; in assay [3], 0.654; in assay [5] it was -0.808; in assay [6], -1.84; in assay [7], -0.716. For the same molecule, the composite z-score was -0.567 in assay [8], -0.57 in assay [9] and 0.993 in assay [10]. Further, the z-score in assay [4] was -0.708 (inactive).
As to `COc1ccc([Si](C)(C)[C@H]2[C@H](CCO)O[C@@]3(C(=O)N(Cc4cccc(N5C(=O)c6ccccc6Oc6ccccc65)c4)c4ccccc43)[C@@H]2C)cc1`, the composite z-score in assay [1] was 0.742; in assay [2], -0.109; in assay [3], -0.236; in assay [5], 0.396; in assay [6] it was -0.479; in [7], 0.111. Further, the composite z-score was -0.628 in assay [8], -0.0781 in assay [9] and 0.212 in [10]. In assay [4], the z-score was -1.93 (inactive).
`O=C1[C@@H]2[C@@H](CC(COc3ccccc3)=C([C@H](O)CCc3ccccc3)[C@@H]2CO)C(=O)N1Cc1ccccc1`: the composite z-score was 0.764 in assay [1]; -0.0833 in assay [2]; -0.264 in assay [3]; 0.408 in assay [5]; -0.0949 in [6]; 0.256 in assay [7]. In addition, the composite z-score in [8] worked out at 0.679; in [9] it was 0.286; in assay [10] it was 0.343. The z-score in [4] was 0.187 (inactive).

The values are drawn from PubChem BioAssay.
